# Source: PubChem
# ADAM10 inh: human ADAM10 inhibitors, primary screen, biochemical, QFRET, HTS. Disintegrin and metalloproteinase domain-containing protein 10 (Homo sapiens), O14672. recombinant ADAM10, EDANS/DABCYL FRET peptide cleavage, 3 h. inhibition, % at 7 µM. hit rate 0.62% among 370,000. AID 720582, 2013;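 active means inhibition above a per-campaign cutoff equal to the mean of compounds falling between control-based bounds plus 3 SD, cut at about 20% in these data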;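 further: 0% = DMSO wells while the 100% control is not disclosed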
# PLC-beta3 inh: human PLC-beta3 inhibitors, primary screen, biochemical, fluorescence | Purified PLC-beta3, fluorogenic substrate | inhibition, % at 12.2 µM | AID 720704, 2013 | hit rate 0.18% among 370,000 | 1-phosphatidylinositol 4,5-bisphosphate phosphodiesterase beta-3 (Homo sapiens), Q01970; in the data active means inhibition above about 11%;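 further: 0% = median of compound wells on plate and 100% = full blocker control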
# PLC-gamma1 inh: PLC-gamma1 enzyme inhibitors, primary screen, biochemical, fluorescence, purified enzyme; hit rate 0.84% among 370,000; fluorogenic substrate; inhibition, % at 12.2 µM; in the data active means inhibition above about 9.5%
# sPLA2-III inh: human group III sPLA2 inhibitors, primary screen, biochemical, QFRET, BODIPY PC-A2 liposome substrate; inhibition, % at 12.2 µM; QFRET BODIPY PC-A2 liposome hydrolysis, fluorescence; AID 743126, 2013; Group 3 secretory phospholipase A2 (Homo sapiens), Q9NZ20; hit rate 0.56% among 370,000;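 active means inhibition above mean plus 3 SD of compounds lying within the high and low control bounds, cut at about 19% in these data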;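 further: 0% = median of test compound wells and 100% = no enzyme DMSO wells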
# ADAM17 inh: ADAM17 inhibitors, primary screen, biochemical, QFRET. recombinant ADAM17, EDANS/DABCYL FRET peptide cleavage. inhibition, % at 6.95 µM. hit rate 0.83% among 370,000. Disintegrin and metalloproteinase domain-containing protein 17 (Homo sapiens), P78536;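 active means inhibition above the mean of compounds lying between control limits plus 3 SD, set per campaign, cut at about 8.5% in these data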;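 further: 0% = DMSO-only wells as the low control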
# proKLK7 act: proKLK7 zymogen activators, primary screen, biochemical, fluorescence intensity; Kallikrein-7 (Homo sapiens), P49862; purified proKLK7, EDANS-DABCYL substrate fluorescence; 100% is mature enzyme control, 0% vehicle; activation, % at 7 µM; hit rate 0.9% among 370,000; AID 652039, 2013;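 active means activation above the mean of all tested compounds plus 3 SD, computed per campaign excluding outliers beyond control limits, cut at about 13% in these data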
# ADAM10 ctr: ADAM10 inhibitors, counter-screen for ADAM17 exosite inhibitor project, biochemical, FRET, human ADAM10; shares compounds with ADAM17 inh; recombinant ADAM10, EDANS/DABCYL FRET peptide cleavage, 3 h; inhibition, % at 6.95 µM; hit rate 47% among 2,900;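 active means mean inhibition over the triplicate runs exceeds the activity threshold set in the earlier primary screen, cut at about 20% in these data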;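 further: 0% = DMSO wells and 100% = marimastat wells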
# ADAM17 confirm: ADAM17 inhibitors, hit retest, confirmation, biochemical, QFRET peptide cleavage; shares compounds with ADAM17 inh; recombinant ADAM17, EDANS/DABCYL QFRET peptide cleavage; inhibition, % at 6.95 µM; hit rate 65% among 2,900;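 active means mean inhibition across replicates above the hit cutoff set in the primary screen, cut at about 8.5% in these data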;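 further: 0% = DMSO wells and 100% = marimastat wells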
# * = called active by the depositor; i = inactive; . = not tested or not shown. The list is not random: actives were taken first. Their share in the collection is about 3.4%.
SMILES,ADAM10 inh,PLC-beta3 inh,PLC-gamma1 inh,sPLA2-III inh,ADAM17 inh,proKLK7 act,ADAM10 ctr,ADAM17 confirm
C[C@@H]1CCN(C2CC2)S(=O)(=O)c2ccc(N3CCC[C@H]3CO)cc2O1,-10.0,-4.8,-6.9,4.4,-42.1,-0.2,.,.
Cc1cc(Cl)ccc1OCC(=O)N/N=C/c1ccc[nH]1,3.9,2.3,-1.4,-0.8,-0.3,.,.,.
C[C@H](CO)N1C[C@H](C)[C@@H](CN(C)Cc2ccc3c(c2)OCO3)Oc2cc(Br)ccc2S1(=O)=O,11.8,1.0,0.0,-24.3,8.9*,-0.8,25.3*,14.0*
C=CC[C@@H](CC(=O)N(CCO)Cc1ccccc1)C(=O)N[C@H](COC(=O)[C@@H](CC=C)CC(=O)OC(C)(C)C)Cc1ccccc1,27.7*,4.6,7.6,-28.4,18.3*,0.1,38.7*,17.9*
Cc1nc(NC(=O)CSc2nc3ccccc3s2)sc1C(=O)N(C)C,1.6,-10.3,-4.0,-29.7,10.4*,-0.1,10.4,6.6
Cc1ccc([C@H]2C[C@@H](O)[C@H](n3cc(-c4ccc(F)cc4)nn3)CN2C(=O)C2CCCCC2)cc1,12.0,8.1,6.2,-8.0,10.1*,0.7,28.6*,15.2*
COc1ccc(O)c(/C=N/NC(=O)c2ccc(CSc3nc(C)cc(C)n3)cc2)c1,19.2,-42.5,-30.8,7.9,13.9*,-2.8,9.7,9.5*
NC(=O)c1ccccc1OCc1cccc2ccccc12,-0.7,-3.2,2.1,-11.4,1.5,0.2,.,.
COc1ccc2c(c1)c1ncn(CCc3ccccc3)c(=O)c1n2C,i,-377.2,-285.0,-16.6,i,-6.1,.,.
Cc1ccc(/C(CSc2nccn2-c2ncc(C(F)(F)F)cc2Cl)=N\O)cc1,11.1,1.6,4.5,-17.7,15.1*,0.5,5.1,9.1*
CC(C)(C)N(Cc1ccccc1)C(=O)CSc1nc2ccccc2c(=O)[nH]1,15.6,1.1,6.1,-1.9,9.0*,0.6,9.9,6.2
COc1ccc2c(c1C(=O)/C=C/c1ccccc1)OC(C)(C)C=C2,-4.5,-6.6,-0.7,3.9,-2.5,.,.,.
N/C(=N\O)c1ccc(N2CCN(c3ncccc3C(F)(F)F)CC2)nc1,-1.7,-4.6,5.4,-0.1,0.8,-0.9,.,.
Cc1ccc(S(=O)(=O)N2C[C@@H](C)[C@]3(C2)[C@H](O)[C@H](OC(=O)NCc2ccccc2F)C[C@H]2C(=O)N(c4ccccc4)C(=O)[C@H]23)cc1,13.8,2.9,1.9,-55.6,9.2*,-0.3,36.8*,20.0*
COc1ccccc1CNC(=O)NC1CCN(CC(=O)Nc2ccc3c(c2)OCCO3)CC1,2.2,2.6,4.1,-0.7,0.9,-0.5,.,.
CC(C)(c1ccccc1)c1ccc(OCCn2cnc3ccccc3c2=O)cc1,15.8,-0.2,0.7,-3.8,9.6*,-0.1,27.5*,14.7*
COc1cc(C2C3CN(C)CC=C3C(C#N)=C(N)C2(C#N)C#N)ccc1OC(C)C (configuration not stated),-53.3,-104.3,-73.0,-6.4,-16.6,0.8,.,.
N#Cc1ccc(/C=C2\CC3(OC(=O)C4CCCCC4)CCCN2C3)cc1 (configuration not stated),-5.5,-6.0,-3.7,-5.9,3.1,0.3,.,.
COc1ccc(-c2cn[nH]c2-c2ccc(OCc3ccc([N+](=O)[O-])cc3)cc2O)cc1OC,10.7,-6.8,0.4,-29.3,9.8*,0.2,25.2*,13.9*
COC(=O)C1CN(Cc2cn(CCOC(C)=O)nn2)CCS(=O)(=O)N1Cc1ccc(OC)cc1 (configuration not stated),5.5,4.0,4.5,6.7,2.4,0.2,.,.
C#CCN(C[C@@H]1[C@@H](OC(=O)NCc2ccc(OC)c(OC)c2)[C@@H](OC(=O)NCc2ccc(OC)c(OC)c2)Cn2c(=O)ccc(=O)n21)S(=O)(=O)c1ccc(C)cc1,16.8,2.4,4.6,-11.7,1.8,0.6,.,.
Cc1cnc(C(=O)OC(C)C(=O)Nc2ccc3c(c2)OCCO3)cn1 (configuration not stated),7.8,0.1,3.8,-0.9,9.9*,0.4,5.0,14.5*
Cc1ccc(S(=O)(=O)N(C)CC(=O)NNC(=O)Cc2ccccc2F)cc1,5.3,0.1,4.4,-14.1,11.3*,-0.4,18.7,10.6*
O=C(c1ccc(Br)cn1)N1CCC(Oc2cccnc2)CC1,1.0,2.9,2.7,1.1,3.4,0.7,.,.
Cc1ccc(Cn2cc(COC(=O)NCCc3c[nH]c4ccccc34)nn2)cc1,2.0,-6.7,-3.7,-79.0,-2.6,-0.6,.,.
SMILES,ADAM10 inh,PLC-beta3 inh,PLC-gamma1 inh,sPLA2-III inh,ADAM17 inh,proKLK7 act,ADAM10 ctr,ADAM17 confirm
Nc1nc(C(c2ccccc2)c2ccccc2)cs1,19.7,-3.7,2.6,5.6,8.7*,0.1,6.5,3.8
O=c1c2cc3cc4c(cc3nc2ncn1Cc1cccnc1)OCO4,-360.5,-41.7,-31.7,-3.3,-107.9,-0.1,.,.
CCc1cc(-c2n[nH]c(C)c2-c2ccccc2Cl)c(O)cc1OC,16.8,-3.1,4.7,-14.1,8.7*,-0.7,32.3*,15.7*
COC(=O)[C@]12C[C@H](CC(=O)NCc3ccc(OC)c(OC)c3)C(=O)N(CCc3ccc(OC)c(OC)c3)C1=C[C@H](COCc1ccccc1)O[C@@H]2C,4.1,0.7,-0.8,-9.9,-4.3,0.3,.,.
CCN1C(=O)/C(=C/C=C2\C=CN(CC)c3ccccc32)SC1=S,-19.2,-55.5,-7.0,13.4,-1.5,0.1,.,.
O=C(CCCC(=O)OCC(=O)c1cccs1)Nc1ccc(Oc2ccccc2)cc1,9.0,0.3,0.1,-58.7,8.9*,0.0,9.5,4.7
Cc1cccc(C(=O)N(CCc2ccccc2)Cc2ccccc2)c1[N+](=O)[O-],14.0,-11.2,-0.3,-5.0,8.8*,-0.2,27.9*,13.0*
COc1ccc2c(C(c3ccccc3O)C3CCCN3S(=O)(=O)c3ccc(C)cc3)cn(C)c2c1 (configuration not stated),8.8,-0.6,4.9,-18.3,1.9,-0.9,.,.
COC(=O)[C@@H]1C[C@@]2(c3ccccc3)c3ccccc3N(S(=O)(=O)c3ccccc3)[C@H]2N1C(=O)CNC/C=C(\C)CCC=C(C)C,4.1,-1.3,0.3,-9.8,1.7,-0.1,.,.
COc1cc(SC)ccc1C(=O)NCCOc1ccc(C)c(C)c1,13.4,0.9,-0.1,-8.5,8.8*,-0.4,19.4,11.9*
CCc1ccc(/C=N/NC(=O)c2cc(-c3ccccc3OC)nc3ccccc23)s1,8.0,-95.8,-43.1,-4.5,9.2*,-32.4,-29.9,5.4
